Among all 55,000 compounds or so, about 90 (0.2%) were called active. No rule for the calls is given here. The sample as a whole holds a higher share of actives than the screen did.
Test: anaerobic choline-dependent bacterial growth inhibition – minimal medium, absorbance (AID 1963822)
Conditions: Gram-negative bacterium anaerobic choline minimal medium
[1] = measured here: choline growth z-score, timepoint 1, stronger effect = lower value

SMILES	z-score (stronger effect = lower value)	z-score [1]
CCN(CC)C(=O)CSc1nnc2c3ccccc3nc(-c3ccccc3)n12	2.11 (inactive)	1.21
COc1ccnc2c1c(=O)n(CC(=O)N1CCCc3ccccc31)c(=O)n2C	1.04 (inactive)	0.31
CCCCC/C=C\C/C=C\CCCCCCCCCC(=O)O	-3.44 (active)	-3.23
Cc1ccc(OCc2nc3c4ccccc4ncn3n2)cc1	0.29 (inactive)	0.48
CCC(=O)NCCc1nc2cc(NC(=O)C3CCCCC3)ccc2n1C	-0.79 (inactive)	-0.11
COc1ccccc1CNc1ncc2nc(-c3ccccc3)oc2n1	-0.72 (inactive)	-0.32
C=CCSc1n[nH]c(NC(C)=O)n1	0.76 (inactive)	0.64
O=C(CSc1ccccc1)N1CCN(Cc2cc(=O)n3nc(-c4ccccc4F)sc3n2)CC1	0.75 (inactive)	0.13
O=S(=O)(Cc1ccccc1)N1CCCC1c1ccc(Cl)cc1 (stereo not drawn)	-0.27 (inactive)	-0.13
CN(C)CCCNC(=O)c1sc2ncccc2c1-n1cccc1	-0.76 (inactive)	-0.95
Cc1noc(-c2cccnc2N2CCN(C(c3ccccc3)c3ccccc3)CC2)n1	0.85 (inactive)	0.28
CCc1ccc(NS(=O)(=O)c2cc(-c3nc(C(C)C)cs3)cs2)cc1	-0.41 (inactive)	0.54
Cc1cccc(-c2nn3c(=O)cc(CN4CCN(C(=O)c5cccc(Br)c5)CC4)nc3s2)c1	0.88 (inactive)	0.71
CC(=O)Nc1ccc(N(C)CCCc2c(C)nn(C)c2C)c(C(=O)O)c1	0.96 (inactive)	0.43
O=C(Nc1ccccc1F)C1CC(=O)N(CCc2c[nH]c3ccc(F)cc23)C1 (stereo not drawn)	-0.07 (inactive)	0.17
CCOC(=O)CC1=CC(SCC(=O)c2cc(C)ccc2C)=Nc2ccccc2N1	0.16 (inactive)	0.19
CCCCCC(=O)CC[C@H]1[C@H](O)CC(=O)[C@@H]1C/C=C\CCCC(=O)O	0.71 (inactive)	1.09
Cc1ccc2c(c1)c1c(n2CC(O)CNCc2ccccc2)CCCC1 (stereo not drawn)	-2.96 (active)	-0.69
Cc1ccc2c(Cl)c(C(=O)Nc3onc4c3CCCC4)sc2c1	0.44 (inactive)	0.27
C=CCn1c(=O)c(=O)n(Cc2ccc(C(=O)N3CCC(N4CCCCC4)CC3)cc2)c2ccccc21	0.52 (inactive)	0.14
CN(C)C(=O)CN1C(=O)COc2ccc(C(=O)NCc3ccc4c(c3)OCO4)cc21	0.4 (inactive)	0.23
COc1ccc2nc(-n3nc(C)c4c3NC(=O)CC4c3ccsc3)sc2c1 (stereo not drawn)	-2.13 (active)	-0.51
CC(C)c1nnc(-c2cc3ccccc3n2CC(=O)N(C(C)C)C(C)C)o1	-0.44 (inactive)	0.05
O=C(NC1CC1)C1CCCN(c2ccc3cc(S(=O)(=O)N4CCCCC4)ccc3n2)C1 (stereo not drawn)	-0.89 (inactive)	-0.76
Cc1ccc(N2CC(c3nc(-c4ccc(N5CCCC5)cc4)no3)CC2=O)cc1C (stereo not drawn)	0.33 (inactive)	0.93
CCC(=O)Nc1cccc(-c2noc(C3CCCN(C(=O)c4ccc(F)cc4)C3)n2)c1 (stereo not drawn)	0.07 (inactive)	-0.16
COc1cc(C2Nc3c(C)cc(C)cc3[C@H]3OCC[C@@H]23)cc(Br)c1OC (stereo partly drawn)	0.49 (inactive)	0.1

SMILES	z-score (stronger effect = lower value)	z-score [1]
CCOc1ccc(-c2cc(C(=O)Oc3ccc(OC)cc3)no2)cc1	-0.02 (inactive)	0.37
Cc1sc2cc(C(=O)NCCN3CCN(C)CC3)[nH]c2c1CN1CCCCC1	-0.21 (active)	-4.45
Cc1ccc(F)c(NS(=O)(=O)c2cc(-c3nc(C(C)(C)C)cs3)cs2)c1	0.79 (inactive)	0.58
CCOC(=O)c1ccc(NC(=O)CSc2nnc(NC(=O)NC3CCCCC3)s2)cc1	0.1 (inactive)	0.31
CCOc1ccc(NC(=O)Nc2ccc(-c3cc4cc(Cl)ccc4[nH]3)cc2)cc1	-0.97 (inactive)	-1.43
Cc1nn(-c2ccccc2)c2sc(C(=O)N3CCN(c4cccc(Cl)c4)CC3)cc12	0.97 (inactive)	1.5
CC(=O)N1CCc2cc(N3CC(C(=O)N4CCC5(CC4)OCCO5)CC3=O)ccc21 (stereo not drawn)	-1.2 (inactive)	-0.84
CCCCC[C@@](C)(O)/C=C/[C@H]1C=CC(=O)[C@@H]1C/C=C\CCCC(=O)O	-0.26 (inactive)	0.66
O=S(=O)(c1ccc2c(c1)CCCC2)N1CCC2(CC1)Nc1cc(F)ccc1-n1cccc12	-0.8 (inactive)	-0.36
CCc1nc2ccccc2c(=O)n1Cc1noc(CN2C(=O)COc3ccccc32)n1	0.03 (inactive)	0.5
Cc1ccc(C(C)C)c(OC(C)C(=O)Nc2onc3c2CCCC3)c1 (stereo not drawn)	-0.74 (inactive)	-0.51
COc1cc(OC)cc(N2C=C(C#N)S(=O)(=O)c3cc(F)ccc32)c1	0.71 (inactive)	0.22
CCN1CCN(S(=O)(=O)c2ccc(C)cc2C)c2cccnc21	-0.02 (inactive)	-0.19
CCN1CCN(C(=O)C2CCCN(S(=O)(=O)c3cc(-c4noc(C5CC5)n4)sc3C)C2)CC1 (stereo not drawn)	0.63 (inactive)	0.78
Clc1ccc(C(CNc2nn3cnnc3c3ccccc23)N2CCCCC2)cc1 (stereo not drawn)	-0.12 (inactive)	-0.1
Cc1cccc(C2C3=C(CC(c4ccccc4)CC3=O)Nc3onc(C)c32)c1 (stereo not drawn)	1.84 (inactive)	1.45
COC(=O)C1=CN(C)S(=O)(=O)N=C1C	1.05 (inactive)	0.71
Cc1ccc(-c2noc(CCn3nc(-c4ccc5c(c4)OCO5)ccc3=O)n2)cc1	1.77 (inactive)	1.44
Cc1nc(Nc2ccccc2)nc2c1C(=O)CC(C)C2 (stereo not drawn)	0.7 (inactive)	0.46
CCC1Oc2cc(S(=O)(=O)N3CCCC(C(=O)N4CCc5ccccc54)C3)c(C)cc2NC1=O (stereo not drawn)	0.06 (inactive)	-0.03
O=C(Nc1ccc(Br)cc1F)N1CCN(c2cc(-c3ccccc3)ncn2)CC1	-1.08 (inactive)	-1.03
COc1ccc(NC(=O)N2CCN(C)c3ncccc32)cc1	-0.52 (inactive)	-1.12
CC(C)NC(=O)Cc1csc(NC(=O)C2CC2)n1	0.37 (inactive)	-0.55
Cn1c(=O)c2[nH]c(-c3ccncc3)nc2n(C)c1=O	-1.62 (inactive)	-1.51
O=C1Nc2ccccc2Oc2cc(Cl)c(S(=O)(=O)N3CCCC3)cc21	1.05 (inactive)	-0.01
O=C(CC1CCCC1)N1CCN=C1N1CCCC1	-1.26 (inactive)	-0.58
O=C1CN(Cc2ccccc2Cl)S(=O)(=O)c2ccccc2N1Cc1cccc(F)c1	0.04 (inactive)	0.04

SMILES	z-score (stronger effect = lower value)	z-score [1]
Cc1nn(CC(=O)NCCc2c[nH]c3ccccc23)c(=O)c2noc(C)c12	-1.18 (inactive)	-0.02
CNC(=O)c1ccc(NC(=O)N2CCCCc3ccccc32)cc1	0.76 (inactive)	-0.19
Cc1nc(N2CCCC2)ncc1C(=O)N1CCCCC1	0.92 (inactive)	-0.25
CN(CCc1noc(-c2ccccc2Cl)n1)S(=O)(=O)c1cccc2nsnc12	0.03 (inactive)	-1.43
CC(C)C(=O)N1CCN(c2ccc(Nc3c4c(nc5nc(-c6ccccc6)nn35)CCCC4)cc2)CC1	-0.12 (inactive)	0.82
O=C(NCCc1cnc[nH]1)c1ccc(Cn2c(SCc3ccc(F)cc3)nc3cccnc32)cc1	-0.7 (inactive)	-0.94
O=C(NCCN1CCOCC1)C1CCN(c2cncnc2N2CCCCC2)CC1	0.71 (inactive)	0.79
COc1ccc(-n2nnc3c(N4CCN(C(=O)CC5CCCC5)CC4)ncnc32)cc1	-0.34 (inactive)	0.31
COc1ccc(NC(=O)c2ccc(-c3nc(-c4ccccc4)no3)cc2)cc1	-1.61 (inactive)	-1.39
O=C(Nc1ccc(F)cc1)c1ccccn1	-3.6 (inactive)	-3.98
Cc1ccc(-n2cc(C(=O)O)c3ccccc3c2=O)cc1	1.03 (inactive)	0.91
Cc1ccc(/C=C/c2nn3c(-c4ccoc4C)nnc3s2)cc1C	-0.03 (inactive)	0.36
CCC(Sc1nnc(-c2ccccc2NC(C)=O)c(=O)[nH]1)C(=O)Nc1c(C)cc(C)cc1C (stereo not drawn)	0.57 (inactive)	-0.51
COc1ccc(-c2nc(SCC(=O)Oc3ccc(C)cc3C)n3[nH]c(=O)cc3n2)cc1	-0.54 (inactive)	-0.44
CC(C)c1ccc(N2C(=O)c3cc4ccsc4n3CC2(C)C(=O)NC2CCCC2)cc1 (stereo not drawn)	0.43 (inactive)	0.35
COC(=O)CC1=CC(=O)N(CC(=O)Nc2ccc(C)cc2Br)c2ccccc2N1	0.27 (inactive)	0.25
Cc1cn(C)c(CC(=O)NC2CCN(Cc3ccccc3)CC2)c1C(=O)O	-0.86 (inactive)	0.19
Cc1nc(-c2ccc(C)c(S(=O)(=O)N3CCC(C(=O)N4CCN(c5ccc(F)cc5)CC4)CC3)c2)no1	0.78 (inactive)	0.51
CCOC(=O)c1cnc2c(-c3ccccc3)c(COc3ccccc3)nn2c1N	-0.05 (inactive)	-0.12
COc1ccc(NS(=O)(=O)c2cc(-c3nc(-c4ccccc4)no3)sc2C)cc1OC	0.43 (inactive)	-0.06
CCCCCCCC/C=C\CCCCCCCC(=O)OC[C@H](CO)OC(C)=O	0.47 (inactive)	0.34
CCCC[C@H](C)C[C@H](O)/C=C/[C@@H]1[C@@H](CCCCCCC(=O)O)[C@@H](O)C[C@H]1O	0.5 (inactive)	-0.78
COc1cccc(NC(=O)c2ccc(-n3nc(N4CCCC4)ccc3=O)cc2)c1	-0.3 (inactive)	-0.77
CCN(CCCNC(=O)C1CCCN(C(=O)c2cccc(Cl)c2)C1)c1ccccc1 (stereo not drawn)	-1 (inactive)	-1.29
Cn1cc(CN2CCC(C(=O)N3CCCC3)CC2)c2cc(Cl)ccc21	-1.08 (inactive)	-0.88
